Shown is part of a subset that was picked to be rich in hits.
MARV entry inh – blocks Marburg virus binding to or entry into cells; hit rate 1.8% among 300,000; Marburg virus pseudotyped entry inhibition, cell reporter; Potency, µM (doses to about 37.8 µM), for inactives: at the top dose activity change, negative = inhibition, usual class: inhibitors; calls by dose curve; tested in HEK293 cells; further: potency means the concentration at half of the fitted maximal effect; on the % scale 0 is the no-effect control and ±100 the full control effect
Lassa entry inh – blocks Lassa virus binding to or entry into cells; hit rate 1.2% among 300,000; Potency, µM (doses to about 37.9 µM), for the others: top-dose activity change, negative = inhibition, usual class: inhibitors; Lassa virus pseudotype entry inhibition, cell reporter; calls by dose curve; tested in HEK293 cells; further: potency means the concentration at half of the fitted maximal effect; on the % scale 0 is the no-effect control and ±100 the full control effect; nearly all actives have a fitted effect of over 50% in size
AMA1-RON2 inh – AMA1-RON2 (P. falciparum) interaction inhibition; AlphaScreen AMA1-biotinylated RON2 peptide binding; hit rate 0.2% among 360,000; Potency, µM (doses to about 58.2 µM), for inactives: at the top dose activity change, negative = inhibition, hits mostly inhibitors; active means well fitted inhibition curve with a large enough effect; inconclusive means small, poorly fitted or top-dose-only effect; inactive means no such curve, though single readings can be large or run the other way;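 further: potency means the concentration at half of the fitted maximal effect; 0% = vehicle wells and -100% = peptide control; nearly all actives have a fitted effect of over 45% in size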
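AMA1 (3D7) with his tag at 25 nM final met compounds first, then biotinylated RON2 peptide at 25 nM; detection used donor plus acceptor beads, 10 µg/mL apiece, read by AlphaScreen after 30 min at room temperature.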
CHX counter – counter-screen for Shiga toxin inhibitors: cycloheximide protein synthesis inhibition. cell reporter, cycloheximide protein synthesis inhibition counterscreen. max response, %. hit rate 12% among 300,000. AID 2314; in the data active means max response mostly above about 13%, no sharp cut-off; inactive means mostly below about 14%; further: read at 38.3 µM for the half of the compounds with a filed dose; 0% is about no effect
Shiga inhibitor – Shiga toxin inhibition; inhibition, % at 38.7 µM; Vero cells, Shiga toxin protein synthesis inhibition reporter; hit rate 9.2% among 290,000; AID 2315; in the data active means inhibition mostly above about 28%, no sharp cut-off; inactive means mostly below about 43%; further: 0% is about no effect
Active calls of the source: *; ? = inconclusive; nt = no result given; + = active, no number; [ ] = remark or other dose.

SMILES | MARV entry inh | Lassa entry inh | AMA1-RON2 inh | CHX counter | Shiga inhibitor
Cc1cccc(CCNc2ncnc3onc(-c4ccc(Cl)cc4)c23)c1 | ? | -2%[46.1 µM] | nt | nt | nt
CCOC(=O)C1=C(C)N=c2s/c(=C\c3cccc(OCC(=O)O)c3)c(=O)n2C1c1ccccc1OC (stereo not given) | nt | nt | 42% | -2 | -6
CCOc1ccc(NC(=O)/C(C#N)=C\c2ccc(-c3ccc(Cl)cc3)o2)cc1 | nt | -7%[46.1 µM] | nt | nt | nt
CCOC(=O)c1ccc(NC(=O)c2csnn2)cc1 | ? | 9%[46.1 µM] | nt | nt | nt
CC(C)CC(=O)c1c[nH]c(C(=O)O)c1 | ? | -10% | 17% | -2 | 18
Cc1nn(-c2ccccc2)c(Cl)c1/C=N/Nc1ccc(Cl)c(C(=O)O)c1 | 2µM* | ? | -13% | 87* | 98*
CCc1nc2c(OCC(=O)C(C)(C)C)cccn2c1N(C)C(=O)C(C)C | nt | nt | 24% | nt | nt
CN1CCN(Cc2cc(COCc3ccccc3)c3cccnc3c2O)CC1 | 6.3µM* | ? | -46% | 17* | 11
COc1ccc(F)cc1S(=O)(=O)Nc1cc2c3c(c1)CC(=O)N3CCC2 | 7% | 3% | -21% | nt | nt
CCCC(=O)Nc1ccc(-c2nc3ncccc3o2)cc1 | nt | nt | 14% | 20* | 175
CCn1nc(C)c(/C=N\NC(=O)c2ccc3c(c2)OCO3)c1C | -7%[46.1 µM] | -2% | 16% | 39* | 83*
COc1ccc(CCC(C)Nc2cccc(F)c2)cc1 (stereo not given) | 7% | -2% | -18% | 18* | 13
CC(C)c1ccc(NC(=S)NC2CCCCCC2)cc1 | ? | ? | 85% | 32* | 69*
CCOc1ccc(NC(=O)CSc2nc3ccccc3c(=O)n2CCC(=O)NC2CCCCC2)cc1 | nt | 7%[46.1 µM] | nt | nt | nt
Cn1ncc(Br)c1C(=O)N/N=C/c1cccc(OC2CSC2)c1 | -4% | 16% | 6% | 4 | 26*
CCOC(=O)c1nn(-c2ccc3c(c2)OCCO3)cc1O | ? | nt | -2% | 40* | 84*
COc1cccc(C(=O)NC2CCN(C(=O)N3c4ccccc4Sc4ccccc43)CC2)c1 | 10µM* | ? | -2% | 4 | -5
CC1CCc2sc(NC(=S)NC(=O)c3ccccc3)c(C#N)c2C1 (stereo not given) | ? | 10% | 42% | 26* | +
CN(C)S(=O)(=O)c1ccc(NCC2COc3ccccc3O2)c([N+](=O)[O-])c1 (stereo not given) | ? | -7% | -25% | 27* | 49
O=C(Nc1ccccc1Cl)c1cc(C2CCCN(C(=O)c3cccs3)C2)on1 (stereo not given) | nt | nt | -4% | nt | nt
Cc1ccc2[nH]c(CN3CCC(CO)(CC4CCCCO4)CC3)c(C)c2c1 (stereo not given) | ? | 5µM* | ? | -3 | -2
Cc1cc(NC(=O)C(C)SCC(=O)Nc2cc(C(F)(F)F)ccc2N2CCOCC2)no1 (stereo not given) | -28%[46.1 µM] | -25% | -12% | nt | nt
Cc1cc2nc(-c3ccc4c(c3)CCC4)ccn2n1 | ? | 0%[46.1 µM] | 83% | 20* | 46*
O=C(/C=C/c1c(Cl)nc2ccccn12)N1CCCCC1 | -5%[46.1 µM] | 2% | 4% | 39* | 49
O=C(c1cccs1)N1CCc2ccccc21 | 25% | 44%[14.3 µM] | 8% | 54* | 70*
SMILES | MARV entry inh | Lassa entry inh | AMA1-RON2 inh | CHX counter | Shiga inhibitor
CCOc1ccc(C(=O)c2cn(CC(=O)Nc3ccc(F)cc3)c3cc4c(cc3c2=O)OCCO4)cc1 | -5%[46.1 µM] | -1%[46.1 µM] | nt | nt | nt
CC(=O)Nc1ccc(Nc2nc(-c3sc(C)nc3C)cs2)cc1 | -40% | ? | 0% | 11* | 53
O=C(N/N=C/c1ccco1)Nc1ccccc1 | ? | ? | -1% | 29* | 102*
CCC(C)(C)NC(=O)/C=C/c1cccs1 | 1% | 8% | -10% | 11* | 12
COc1ccc(OCC(=O)Nc2cc(-c3nn(C)c(=O)c4ccccc34)ccc2OC)cc1 | 4.1µM* | ? | -25% | 9 | -6
CC(=O)c1cnc2cc(-c3cccc(Br)c3)nn2c1C | ? | 10%[46.1 µM] | -9% | 39* | 91*
O=CNC1(c2ccccc2)CCCCC1 | 2% | 6% | -27% | nt | nt
COc1cc(/C=C/C(=O)OCC(=O)Nc2ccc3c(c2)OCCO3)ccc1O | ? | -26% | -9% | 4 | 17
O=C(CCCOc1ccc(Cl)cc1)Nc1cccc(C(=O)O)c1 | -2% | 2% | -10% | -1 | 18
O=[N+]([O-])c1cc(/C=N/N2CCN(C3c4ccccc4-c4ccccc43)CC2)ccc1Cl | 5% | 12% | 10% | 1 | -14
COc1ccc(-c2cn3cc([N+](=O)[O-])ccc3n2)cc1OC | nt | nt | -6% | 41* | 80*
CCc1nnc(NC(=O)CS(=O)(=O)Cc2ccccc2)s1 | 18%[46.1 µM] | -4% | -4% | -2 | -7
Nc1c(C(=O)Nc2ccc(C(F)(F)F)cc2)sc2nc(-c3cccs3)ccc12 | 11%[46.1 µM] | 7%[46.1 µM] | nt | nt | nt
CC(C)(C)N=C1NN=C(c2ccc(Cl)cc2)CS1 | nt | nt | 48% | 70* | 91*
CCn1c(/C=C/c2ccccc2C)nc2ccccc2c1=O | nt | nt | 0% | 19* | 51*
COC(=O)c1nn(-c2ccc3c(c2)OCO3)cc1O | -12% | ? | -3% | 33* | 61
Cc1ccc(NC(=O)CNCC2CCCCC2)cc1S(=O)(=O)N(C)C | nt | nt | -24% | -3 | 13
CCCOc1cccc(-c2nnc(NC(=O)c3ccco3)s2)c1 | nt | nt | 14% | 15 | 18
C=CCn1c(SCC(=O)NC2CCS(=O)(=O)C2)nnc1-c1ccc(Cl)cc1 (stereo not given) | -7%[46.1 µM] | -5% | 9% | nt | nt
Cc1c(/C=N\NC(=O)c2c[nH]c3ccccc23)cnn1C | ? | 2%[46.1 µM] | 8% | 15* | 46*
CN(C(=O)c1cnccn1)c1c(N)n(Cc2ccccc2)c(=O)[nH]c1=O | 0% | -12% | -19% | nt | nt
COc1ccc2[nH]c(=O)cc(C(=O)O)c2c1 | 4%[14.2 µM] | 26% | 22µM* | -3 | -8
COc1ccc(-c2nnc(C3CCN(S(=O)(=O)c4cccc(Cl)c4)CC3)o2)cc1 | -2%[46.1 µM] | 12%[46.1 µM] | nt | nt | nt
CC(C)Oc1cccc(OCCN2C(=O)c3ccccc3C2=O)c1 | ? | -18% | 9% | 27* | 36*
CCN(CC(=O)Nc1ccc2c(c1)CCC2)Cc1nc2ccccc2c(=O)[nH]1 | ? | ? | 88% | 9 | 55*
SMILES | MARV entry inh | Lassa entry inh | AMA1-RON2 inh | CHX counter | Shiga inhibitor
O=C1CCCc2nc(N3CCCCC3)sc21 | ? | 22% | 7% | 30* | 51*
O=c1nc(N/N=C/c2ccccn2)cn[nH]1 | ? | 3.5µM* | -15% | 46* | 125*
Cc1cccc(N2CCN(C(=O)CN3C(=O)NC(C)(C)C3=O)CC2)c1C | nt | nt | -6% | 31* | 74*
O=C(CCc1ccccc1)Nc1ccc2c(c1)OCCO2 | ? | -27% | -3% | 48* | 67*
COc1ccc(-c2nc3c4cnn(-c5ccccc5F)c4ncn3n2)cc1 | 1%[46.1 µM] | 11%[46.1 µM] | nt | nt | nt
CCOC(=O)C1=C(C)OC(N)=C(C#N)C1c1cc2cc(C)ccc2nc1N1CCCCC1 (stereo not given) | ? | -1% | 6% | 15 | 45*
COC(=O)[C@@H]1CC[C@H](C)[C@@H](c2ccc(C)cc2)N1C(=O)c1ccc(C=NOC[C@@H](O)[C@H]2O[C@@H]3OC(C)(C)O[C@H]3[C@@H]2O)cc1 | 28%[14.2 µM] | 10%[14.3 µM] | nt | nt | nt
